As a reminder, the Inhibition is the change of the read-out against control, counted positive when it falls.

SMILES strings stand for the structures. Potency and affinity values are given separately.

The test system of this assay is Cryptococcus neoformans. Particulars: Concentration 20 uM; ASSAY_TEST Inhibition of Fungal Growth; detection method Resazurin; Absorption (OD600-OD570); plate type 384well; NBS; CORNING #3640. (In general: Resazurin is reduced to fluorescent resorufin, in cell work by metabolically active cells.)
As to `CN(C)CCC=C1c2ccccc2CCc2ccccc21.Cl` [AMITRIPTYLINE HYDROCHLORIDE], the Inhibition is listed as -4.46%. Then `Cl.O.Oc1cc2c(cc1O)[C@H]1c3ccccc3CN[C@@H]1CC2`, with -4.18%; and `CN1[C@@H](CC(=O)c2ccccc2)CCC[C@H]1C[C@H](O)c1ccccc1.Cl` [LOBELINE HYDROCHLORIDE], with -5.47%.

These data come from ChEMBL document CHEMBL4513141, “CO-ADD screening of NIH (USA) - Clinical Collection” (2021).
